The record followed here is PubChem BioAssay (NCI).

The panel holds about 83,000 compounds, 20% with a hit somewhere; the sample as a whole holds those more often.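 Treatment: one concentration, 48 hours, 96-well format. Scoring: percent growth, with anything below 10 considered active.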 A number with no mark means an inactive call. Active and inactive are the calls of the source.

Among the test systems are NCI-H23 lung; NCI-H460 lung; 786-0 renal; DU-145 prostate; MDA-MB-231 breast; SF-268 CNS; SF-539 CNS; M14 melanoma; SNB-75 CNS; PC-3 prostate; UACC-62 melanoma; SK-MEL-28 melanoma; ACHN renal; OVCAR-5 ovarian; OVCAR-3 ovarian; NCI/ADR-RES ovarian; SW-620 colon; MCF7 breast; HCT-116 colon; KM12 colon.
What all share (test): NCI-60 one-dose screen, 48 h (100 = growth as untreated, 0 = no growth, -100 = all killed)
Conditions in all cases: 10 µM unless noted

In the case of `C[C@]12CCC(=O)CC1CC[C@@H]1C2CC[C@@]2(C)C1CC[C@@H]2OC(=O)CC[Se][Se]CCC(=O)O[C@H]1CCC2[C@@H]3CCC4CC(=O)CC[C@]4(C)C3CC[C@@]21C` (stereo partly specified), the growth is 102% in the assay on NCI-H23 lung; 95.9% in the assay with NCI-H460 lung; 107% with 786-0 renal; 110% in the assay with DU-145 prostate; 94.3% in the assay with MDA-MB-231 breast; 94.1% in the assay on SF-268 CNS. Further, the growth in the assay on SF-539 CNS was 103%; with M14 melanoma, 78.7%; with SNB-75 CNS, 109%; in the assay on PC-3 prostate it was 89.4%; in the assay with UACC-62 melanoma it was 88.5%; in the assay with SK-MEL-28 melanoma it was 98.9%. Also, the growth with ACHN renal was 100%; with OVCAR-5 ovarian, 102%; in the assay on OVCAR-3 ovarian, 109%; in the assay with NCI/ADR-RES ovarian it was 92.9%; in the assay on SW-620 colon, 122%; in the assay on MCF7 breast it was 80.8%. Also, the figures for the growth in the assay with HCT-116 colon and with KM12 colon were 95.5% and 103%, respectively.
As for `O=C1c2ccccc2C(=O)N1[N+](=O)[O-]`, the growth in the assay on NCI-H23 lung was 95.3%; in the assay with NCI-H460 lung, 102%; in the assay with 786-0 renal, 100%; in the assay on DU-145 prostate, 106%; with MDA-MB-231 breast, 101%; with SF-268 CNS it was 104%. Also, the growth in the assay with SF-539 CNS was 108%; in the assay with M14 melanoma it was 105%; in the assay with SNB-75 CNS, 103%; with PC-3 prostate it was 94.9%; with UACC-62 melanoma, 96.1%; in the assay on SK-MEL-28 melanoma it was 112%. For the same molecule, the growth is 111% in the assay on ACHN renal; 112% with OVCAR-5 ovarian; 106% in the assay on OVCAR-3 ovarian; 97.9% with NCI/ADR-RES ovarian; 103% with SW-620 colon; 92.5% with MCF7 breast. Moreover, the figures for the growth with HCT-116 colon and with KM12 colon were 112% and 101%, respectively.
On to `NS(=O)(=O)c1nc[nH]c1[N+](=O)[O-]`, for which the growth in the assay with NCI-H23 lung was 99.8%; in the assay on NCI-H460 lung it was 106%; with 786-0 renal, 102%; in the assay on DU-145 prostate, 111%; in the assay with MDA-MB-231 breast, 102%; in the assay on SF-268 CNS, 103%. Also, the growth was 100% in the assay on SF-539 CNS; 102% in the assay on M14 melanoma; 92.1% in the assay on SNB-75 CNS; 86.5% in the assay on PC-3 prostate; 102% in the assay on UACC-62 melanoma; 105% with SK-MEL-28 melanoma. Moreover, the growth in the assay with ACHN renal is 96.9%; in the assay with OVCAR-5 ovarian it was 96.7%; in the assay with OVCAR-3 ovarian it was 115%; in the assay on NCI/ADR-RES ovarian, 102%; in the assay on SW-620 colon, 107%; in the assay on MCF7 breast it was 94.9%. The growth with HCT-116 colon was 104%; in the assay with KM12 colon, 103%.
Consider `CC1COC(=O)C1` (stereo unspecified), for which the growth in the assay on NCI-H23 lung is 104%; with NCI-H460 lung, 102%; in the assay with 786-0 renal, 95.1%; in the assay on DU-145 prostate, 104%; with MDA-MB-231 breast, 120%; with SF-268 CNS, 109%. The growth in the assay on SF-539 CNS is 96.4%; in the assay on M14 melanoma it was 102%; with SNB-75 CNS it was 81.9%; with PC-3 prostate, 102%; in the assay on UACC-62 melanoma, 106%; in the assay on SK-MEL-28 melanoma, 103%. Also, the growth in the assay on ACHN renal is 108%; with OVCAR-5 ovarian, 102%; with OVCAR-3 ovarian it was 107%; in the assay with NCI/ADR-RES ovarian, 106%; with SW-620 colon it was 97.8%; in the assay on MCF7 breast, 93.8%. Further, the growth in the assay with HCT-116 colon is 102%; in the assay with KM12 colon, 99.8%.
`CC[CH2][Pb]([CH2]CC)([CH2]CC)[O]C(=O)C(F)(F)F`: the growth in the assay with NCI-H23 lung was -46.4% (active); with NCI-H460 lung, -71.6% (active); with 786-0 renal, -98.6% (active); in the assay on DU-145 prostate, -100% (active); in the assay with MDA-MB-231 breast it was -50.3% (active); in the assay on SF-268 CNS, -82.3% (active). For the same molecule, the growth was -99.2% (active) in the assay with SF-539 CNS; -91.6% (active) in the assay with M14 melanoma; -99.9% (active) in the assay with SNB-75 CNS; -83.2% (active) in the assay with UACC-62 melanoma; -97.2% (active) in the assay with SK-MEL-28 melanoma; -100% (active) in the assay with ACHN renal. Also, the growth was -99% (active) in the assay on OVCAR-5 ovarian; -95.4% (active) in the assay on OVCAR-3 ovarian; -36.6% (active) with NCI/ADR-RES ovarian; -50.8% (active) with SW-620 colon; -79.7% (active) in the assay with MCF7 breast; -95% (active) with HCT-116 colon. For the same molecule, the growth in the assay on KM12 colon was -88.2% (active).
In the case of `O=C(N/N=C/c1ccc(N(CCCl)CCCl)cc1)c1cc(=O)[nH]c(=O)[nH]1`, the growth is 79.7% in the assay on NCI-H23 lung; 39% in the assay with NCI-H460 lung; 83.2% with 786-0 renal; 91.4% in the assay on DU-145 prostate; 95.2% in the assay with SF-268 CNS; 91.3% in the assay with SF-539 CNS. Moreover, the growth in the assay on M14 melanoma is 103%; in the assay on SNB-75 CNS, 92.8%; in the assay with PC-3 prostate, 89.2%; with SK-MEL-28 melanoma, 116%; with ACHN renal, 94.2%; in the assay with OVCAR-5 ovarian, 134%. Moreover, the growth with OVCAR-3 ovarian was 115%; with NCI/ADR-RES ovarian it was 108%; with SW-620 colon, 108%; in the assay on MCF7 breast, 74.5%; with HCT-116 colon, 90.7%; in the assay with KM12 colon, 111%.
As for `CCC(CC)(c1ccccc1)C(OC(N)=O)c1ccccc1` (stereo unspecified), the growth with NCI-H23 lung was 79.9%; in the assay on NCI-H460 lung, 90.1%; with 786-0 renal, 82.9%; in the assay with DU-145 prostate it was 98.4%; in the assay with MDA-MB-231 breast, 94.7%; in the assay with SF-268 CNS it was 93.9%. Further, the growth with SF-539 CNS is 103%; in the assay with M14 melanoma, 83.6%; in the assay on SNB-75 CNS, 74.8%; with PC-3 prostate, 72.3%; in the assay on SK-MEL-28 melanoma, 85.4%; in the assay with ACHN renal, 87.4%. Besides, the growth with OVCAR-5 ovarian was 111%; with OVCAR-3 ovarian, 89%; with NCI/ADR-RES ovarian it was 79.9%; with SW-620 colon, 81%; in the assay with MCF7 breast it was 81.9%; in the assay with HCT-116 colon, 62.4%. The growth in the assay on KM12 colon is 83.8%.
With `Cc1cc(NC(=O)/C=C/c2ccc([N+](=O)[O-])cc2)ccc1S(=O)(=O)F`, the growth with NCI-H23 lung was 109%; in the assay on NCI-H460 lung, 103%; in the assay on 786-0 renal it was 89.1%; with DU-145 prostate, 103%; in the assay on MDA-MB-231 breast it was 99.6%; with SF-268 CNS, 109%. Moreover, the growth was 112% in the assay on SF-539 CNS; 112% in the assay with M14 melanoma; 106% with SNB-75 CNS; 98.9% with PC-3 prostate; 98.2% in the assay on UACC-62 melanoma; 110% with SK-MEL-28 melanoma. Besides, the growth with ACHN renal is 105%; in the assay with OVCAR-5 ovarian, 113%; in the assay with OVCAR-3 ovarian, 122%; in the assay with NCI/ADR-RES ovarian, 106%; with SW-620 colon, 110%; with MCF7 breast, 91.8%. The values for the growth in the assay with HCT-116 colon and with KM12 colon were 113% and 97%, respectively.
